Rows were chosen to be rich in hits. Some 2.8% of all compounds tested hit in one or more screens of this group.
PI4K2A inh: PI4K2A (human) kinase inhibition; purified PI4K2A, ADP-Glo luminescence, 1 h; active compounds read low; activity change, negative = inhibition, % at 76.9 µM; actives 0.13% (n = 420,000); AID 1346378; in the data active = activity change below about -50%; inconclusive = mostly about -30% to -49%;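 note: -100% = wells without enzyme as full effect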
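PI4K2A activity was measured by ADP-Glo luminescence: enzyme (4 ug/mL stock) and phosphatidylinositol (1.2 mM stock) in Tris pH 7.5/MgCl2/EGTA/Triton X-100 buffer were reacted with ATP (300 microM stock) for one hour at ambient temperature.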
Pol beta inh-1: inhibitors of human DNA polymerase beta; actives 1.3% (n = 340,000); Pol beta primer extension/strand displacement, fluorescence kinetic; P06746; Potency, µM (series often up to 114 µM), for inactives: at the highest dose activity change, negative = inhibition, hits mostly inhibitors; note: potency is the fitted concentration of half-maximal effect; % is set by controls: 0 for no effect and ±100 for the full control effect
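10 nM enzyme + cpd, 15 min RT; start with substrate 50 nM final; read 0 min and after 10 min RT. Corrected, normalized data; 4-parameter Hill curve fit.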
Pol kappa inh-1: inhibitors of human DNA polymerase kappa; AID 588579; Potency, µM (highest dose often 107 µM), inactives show top-dose activity, negative = inhibition, hits mostly inhibitors; purified Pol kappa, fluorescent DNA synthesis assay, 10 min; actives 0.53% (n = 400,000); note: potency is the fitted concentration of half-maximal effect; % is set by controls: 0 for no effect and ±100 for the full control effect
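Kinetic fluorescence screen: compound preincubated 15 min RT with 10 nM enzyme; 50 nM substrate (final) initiates; reads at 0/10 min.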
Pol eta inh-1: DNA polymerase eta (human) inhibition; Q9Y253; recombinant Pol eta, fluorescent DNA replication assay; Potency, µM (titrated, usually from 114 µM), inactives show top-dose activity change, negative = inhibition, usual class: inhibitors; actives 1.2% (n = 390,000); note: potency is the fitted concentration of half-maximal effect; % is set by controls: 0 for no effect and ±100 for the full control effect
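Fluorescent replication assay: 50 nM final substrate added after a 15 min room-temperature compound preincubation with 10 nM enzyme. Signal taken at 0 min and again at 10 min.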
POLI inh: blocks human DNA polymerase iota activity | Q9UNA4 | Potency, µM (top dose mostly 115 µM), for inactives: at the top dose activity, negative = inhibition, usual class: inhibitors | Pol iota fluorescent replication assay, 10 min | actives 1% (n = 390,000); note: potency is the fitted concentration of half-maximal effect
Target sequence (Q9UNA4 whole entry, looked up): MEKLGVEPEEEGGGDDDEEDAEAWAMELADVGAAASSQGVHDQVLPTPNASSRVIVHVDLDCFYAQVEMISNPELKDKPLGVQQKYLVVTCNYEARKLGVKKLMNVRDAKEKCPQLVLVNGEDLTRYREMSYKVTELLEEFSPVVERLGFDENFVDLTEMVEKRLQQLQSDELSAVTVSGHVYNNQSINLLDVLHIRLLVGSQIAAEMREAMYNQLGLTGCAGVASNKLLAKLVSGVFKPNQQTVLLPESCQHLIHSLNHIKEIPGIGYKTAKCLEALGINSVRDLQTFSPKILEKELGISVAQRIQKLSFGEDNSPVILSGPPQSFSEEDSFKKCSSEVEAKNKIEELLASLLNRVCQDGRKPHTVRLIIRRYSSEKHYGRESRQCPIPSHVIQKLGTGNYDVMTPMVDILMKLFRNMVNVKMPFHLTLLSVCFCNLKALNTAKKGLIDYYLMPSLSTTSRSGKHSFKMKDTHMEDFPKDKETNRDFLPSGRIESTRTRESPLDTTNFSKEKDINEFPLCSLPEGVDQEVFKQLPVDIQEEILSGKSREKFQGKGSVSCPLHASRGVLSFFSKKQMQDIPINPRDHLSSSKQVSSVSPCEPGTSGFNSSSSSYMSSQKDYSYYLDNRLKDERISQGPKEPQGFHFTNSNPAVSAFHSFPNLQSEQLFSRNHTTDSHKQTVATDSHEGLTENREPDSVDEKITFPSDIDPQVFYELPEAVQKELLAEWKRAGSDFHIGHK
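Fluorescent replication assay read twice, at 0 min and 10 min after adding 50 nM (final) substrate. Enzyme (10 nM) and compounds were first incubated 15 min at room temperature; enzyme-free buffer wells were negative controls.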
PI5P4Ka inh: PI5P4K alpha (human) kinase inhibition | actives 1.2% (n = 330,000) | max response, % | PI5P4Kalpha enzyme, ADP-Glo luminescence, 60 min; active compounds read low; active = max response of -50% or lower; inconclusive = between -30% and -50%; inactive = -30% or higher; note: value at the top dose of about 77 µM; % is set by controls: 0 for no effect and ±100 for the full control effect
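qHTS, 1536-well: enzyme/substrate mix, compound by pin tool, 5 microM ATP final; RT 60 min; ADP-Glo reagents 1 (45 min) then 2 (30 min); luminescence.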
Pol beta inh-2: Human Pol beta inhibitor hit validation | shares compounds with Pol beta inh-1 | Pol beta primer extension/strand displacement, fluorescence kinetic | Potency, µM, usual class: inhibitors | actives 87% (n = 250) | AID 540280; calls by dose curve; note: potency is the fitted concentration of half-maximal effect
Klenow inh: Klenow polymerase inhibition, pol beta selectivity check; shares compounds with Pol beta inh-1; Klenow exo- polymerase counter-screen, fluorescent DNA substrate; activity change, negative = inhibition, % at 57.1 µM; 250 tested, under 10 active; AID 540300
HIV RT inh: HIV-1 RT inhibition, pol beta selectivity check. shares compounds with Pol beta inh-1. HIV-1 RT polymerase activity, counter-screen. 250 tested, under 10 active. activity % (negative = inhibition, positive = activation), % at 57.1 µM
POLB inh gel: DNA polymerase beta inhibition, radiolabeled validation. AID 540325. radiolabeled primer extension gel assay, phosphorimager. inhibition, % at 10 µM. actives 91% (n = 110). shares compounds with Pol beta inh-1;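 active = inhibition at 10 µM of 30% or more; inconclusive = no clear call, values can overlap the other calls; inactive = inhibition at 10 µM under 30%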
TbPGK inh: validation of Trypanosoma brucei phosphoglycerate kinase inhibitors. actives 79% (n = 500). TbPGK coupled GAPDH assay, Kinase-Glo luminescence. shares compounds with Pol kappa inh-1. Potency, µM (titrated, usually from 57.5 µM), for inactives: top-dose activity change, negative = inhibition, most hits filed as inhibitors; note: potency is the fitted concentration of half-maximal effect; % is set by controls: 0 for no effect and ±100 for the full control effect; nearly all actives have a fitted effect of over 65% in size
Pol iota confirm: Inhibitors of human DNA polymerase iota, confirmation. actives 77% (n = 1,500). Potency, µM, actives largely listed as inhibitors. shares compounds with Pol kappa inh-1. AID 720496. Pol iota primer extension, TAMRA/BHQ fluorescence; note: potency is the fitted concentration of half-maximal effect
Pol kappa inh-2: Pol kappa (human) inhibition, cherry-pick confirmation; shares compounds with Pol eta inh-1; purified Pol-kappa, fluorescent strand-displacement substrate; Potency, µM, usual class: inhibitors; actives 76% (n = 920); AID 720501; note: potency is the fitted concentration of half-maximal effect
Pol eta inh-2: confirmation of human DNA polymerase eta inhibitors. shares compounds with Pol eta inh-1. Pol eta primer extension, TAMRA/BHQ fluorescence, 10 min. actives 64% (n = 2,600). Potency, µM, most hits filed as inhibitors; note: potency is the fitted concentration of half-maximal effect
* marks the source's active call; other numbers are inactive results; ? = inconclusive; . = not tested or not shown; [ ] = another dose, or the depositor's remark. Unless noted, calls come from the whole dose curve; as a rule, active = well fitted curve in the direction sought with a large enough effect; inconclusive = small, poorly fitted or top-dose-only effect, or another doubt; inactive = no such curve, though single readings can be large; an effect the other way counts as inactive or inconclusive.

SMILES	PI4K2A inh	Pol beta inh-1	Pol kappa inh-1	Pol eta inh-1	POLI inh	PI5P4Ka inh	Pol beta inh-2	Klenow inh	HIV RT inh	Pol iota confirm	Pol eta inh-2	others
O=C1N=c2ccccc2=C1c1sc(Nc2ccc(O)cc2)nc1O	-65*	20µM*	35µM*	32µM*	8.9µM*	-65*	7.9*	-38	6	47*	?	Pol kappa inh-2=17*
Cc1ccc2nc(-c3ccc(C)o3)c(Nc3ccc(F)cc3)n2c1	.	.	-4%	.	-30%	.	.	.	.	.	.
CN(C)c1ccc(/C=C2/SC(=O)N(CCN=C3NS(=O)(=O)c4ccccc43)C2=O)cc1	-4	-1%[57.1 µM]	-13%	?	2%	1	.	.	.	.	.
CCC1=NN2C(=N)/C(=C/c3ccc(OS(=O)(=O)c4ccc(C)cc4)c(OC)c3)C(=O)N=C2S1	-2	?	-30%	?	?	-16	.	.	.	.	?
COc1ccc(-c2nnc(Nc3ccc(S(=O)(=O)Nc4nccs4)cc3)c3ccccc23)cc1	-5	1.8µM*	50µM*	32µM*	20µM*	-24	7.9*	-21	26	?	43*	Pol kappa inh-2=34*
C=CCn1c(SCC(=O)Nc2ccc(-c3nc4ccc(C)cc4s3)cc2)nnc1-c1ccccc1	0	6.3µM*	-33%	?	56µM*	-18	20*	-1	53	67*	?	POLB inh gel=60*
O=C(Nc1ccc(S(=O)(=O)Nc2nccs2)cc1)/C(=C/c1ccccc1Cl)NC(=O)c1ccccc1	2	-1%	-25%	?	-13%	-29	.	.	.	.	?
CCN(CC)c1ccc(NC(=O)CCS(=O)(=O)c2ccc(Br)cc2)c(C)c1	-9	7.1µM*	?	14µM*	40µM*	-9	10*	-24	?	47*	17*	TbPGK inh=10µM*;Pol kappa inh-2=7.5*
c1coc(-c2nnc3sc(Cc4cccs4)nn23)c1	-20	13µM*	20µM*	28µM*	7.9µM*	.	22*	-10	38	?	?	POLB inh gel=36*
CC1=NN(c2ccc(C)c(C)c2)C(=O)/C1=C\C=C\c1ccc([N+](=O)[O-])o1	?	7.1µM*	50µM*	40µM*	11µM*	-52*	32*	-19	17	42*	54*	POLB inh gel=99*
Cc1ccc2c(c1)N(CCCC(=O)NCc1cccs1)C(=O)CO2	7	.	.	.	.	.	.	.	.	.	.
Cc1ccc(-c2cc(-c3ccco3)c(C#N)c(=O)[nH]2)cc1	-2	11µM*	?	28µM*	?	-17	22*	-28	-5	21*	15*	POLB inh gel=96*
CC1=C(C(=O)OC(C)C)C(c2ccc(Cl)cc2)n2c(s/c(=C\c3ccc(OCC(=O)O)cc3)c2=O)=N1 (stereo not drawn)	-7	3.5µM*	-31%	8.9µM*	?	2	7.1*	-6	19	38*	60*
COC(=O)c1ccccc1NC(=O)c1ccc2nccnc2c1	-1	3.2µM*	?	32µM*	?	?	35*	-27	39	.	?
O=C(CSc1ccccn1)Nc1ccc2c(c1)C(=O)c1ccccc1C2=O	-1	8.9µM*	-24%	?	3%	-21	11*	-26	24	53*	60*	Pol kappa inh-2=60*
O=C(CSc1ccsc1[N+](=O)[O-])N1CCN(c2ccc(Cl)cc2)CC1	-8	14µM*	?	28µM*	28µM*	-62*	40*	-27	62	.	?
Cc1ccc(-c2nnc(SCC(=O)Nc3ccc(-c4nc5ccc(C)cc5s4)cc3)n2Cc2ccco2)cc1	-5	.	.	.	.	.	.	.	.	.	.
COC(=O)c1c(NC(=O)CN2CCC3(O)CCCCC3C2c2ccccc2OC)sc(C)c1C (stereo not drawn)	0	-2%	-7%	-8%	18%	-2	.	.	.	.	.
CC(=O)c1ccc(NS(=O)(=O)c2ccc3ccccc3c2)cc1	-4	2%	-2%	-16%	18%	1	.	.	.	.	.
Cc1ccc(/C=C/C(=O)N2CCc3ccccc32)o1	-17	13µM*	?	8.9µM*	35µM*	-75*	18*	-3	20	67*	67*
CCC(CC)C1=NN2C(=N)/C(=C/c3ccc(OC(=O)c4ccco4)cc3)C(=O)N=C2S1	1	16%	-6%	-6%	?	-18	.	.	.	.	.
Cc1ccc(C(=O)NC2(C(F)(F)F)C(=O)Nc3c2c(=O)[nH]c(=O)n3CCc2ccccc2)cc1 (stereo not drawn)	3	0%	-7%	5%	-17%	.	.	.	.	.	.
CCOCCCNc1nc(=S)[nH]c2cc(OC)c(OC)cc12	6	0%	-5%	1%	8%	2	.	.	.	.	.
CCOCCCNC(=O)c1[nH]c2cc(OC)ccc2c1Sc1ccccc1	1	-6%	-3%	-9%	40%	.	.	.	.	.	.
Cc1cc(C)n2c(SC/C(O)=C(\C#N)c3nc4ccccc4[nH]3)nnc2n1	-19	18µM*	45µM*	3.2µM*	11µM*	-81*	35*	5	-4	.	76*	POLB inh gel=100*
O=C(O)CCC(=O)N1N=C(c2ccco2)CC1c1cccs1 (stereo not drawn)	5	?	4%	-9%	-5%	?	.	.	.	.	.
CCCSc1nnc(NC(=O)c2sc3nc(-c4cccs4)ccc3c2N)s1	-3	18µM*	-17%	79µM*	?	.	13*	-7	4	?	60*	Pol kappa inh-2=19*
